Results as given in the supplement of paper PMC10849652.
The full data set covers some 8,800 targets. This sample favours those with a hit. About 0.5% of all pairs of compound and target were hits.

What was measured:
Test in all cases: log2 fold change, soluble protein after heating vs DMSO (PISA); higher = thermal stabilisation; K562 lysate, 10 uM; active = over 0.2 and 3.5 SD of the protein, either way, in both replicates (recomputed)
alvocidib = compound: CN1CC[C@H](c2c(O)cc(O)c3c(=O)cc(-c4ccccc4Cl)oc23)[C@H](O)C1 [alvocidib]
Summary of the method: (§1)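 Quantification was by TMTpro 16plex LC-MS/MS with equalised channel sums, applied to the supernatant after 21,000xg for 90 min. Samples were crude K562 extract at 1 mg/mL protein in PBS pH 7.4 with 1 mM MgCl2, treated with 10 μM compound for 30 min, heated for 3 min across 48°C-58°C, pooled and brought to 0.5% NP-40 at 4°C. Values are log-two fold changes in thermal stability relative to solvent controls, from duplicates.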

Tubastatin A = compound: CN1CCc2c(c3ccccc3n2Cc2ccc(C(=O)NO)cc2)C1 [Tubastatin A]
Summary of the method: as §1

[1] = compound: CNC(=O)C1=CC=CC=C1NC2=NC(=NC=C2Cl)NC3=C(C=C(C=C3)N4CCOCC4)OC
Summary of the method: as §1

defactinib = compound: CNC(=O)c1ccc(Nc2ncc(C(F)(F)F)c(NCc3nccnc3N(C)S(C)(=O)=O)n2)cc1 [defactinib]
Summary of the method: as §1

[2] = compound: CNc1nc(-c2ccc3c(N)n[nH]c3c2)cc(N2C[C@@H](C(=O)NC3CCCCC3)CC[C@H]2C)n1
Summary of the method: as §1

encorafenib = compound: COC(=O)N[C@@H](C)CNc1nccc(-c2cn(C(C)C)nc2-c2cc(Cl)cc(NS(C)(=O)=O)c2F)n1 [encorafenib]
Summary of the method: as §1

[3] = compound: COC(=O)[C@H](CCSC)NC(=O)C1=C(C=C(C=C1)NC[C@H](CS)N)C2=CC=CC=C2
Summary of the method: as §1

alisertib = compound: COc1cc(Nc2ncc3c(n2)-c2ccc(Cl)cc2C(c2c(F)cccc2OC)=NC3)ccc1C(=O)O [alisertib]
Summary of the method: as §1

[4] = compound: COc1cc2nc(-c3cc(F)ccc3O)nc(N[C@@H]3CNC[C@H]3C(C)(C)O)c2cc1OC
Summary of the method: as §1

gefitinib = compound: COc1cc2ncnc(Nc3ccc(F)c(Cl)c3)c2cc1OCCCN1CCOCC1 [gefitinib]
Summary of the method: as §1

lapatinib = compound: CS(=O)(=O)CCNCc1ccc(-c2ccc3ncnc(Nc4ccc(OCc5cccc(F)c5)c(Cl)c4)c3c2)o1 [lapatinib]
Summary of the method: as §1

pictilisib = compound: CS(=O)(=O)N1CCN(Cc2cc3nc(-c4cccc5[nH]ncc45)nc(N4CCOCC4)c3s2)CC1 [pictilisib]
Summary of the method: as §1

crizotinib = compound: C[C@@H](Oc1cc(-c2cnn(C3CCNCC3)c2)cnc1N)c1c(Cl)ccc(F)c1Cl [crizotinib]
Summary of the method: as §1

[5] = compound: C[C@H](C1=CC=C(C=C1)C(=O)NC2=C3C=CNC3=NC=C2)N
Summary of the method: as §1

duvelisib = compound: C[C@H](Nc1ncnc2nc[nH]c12)c1cc2cccc(Cl)c2c(=O)n1-c1ccccc1 [duvelisib]
Summary of the method: as §1

gandotinib = compound: Cc1cc(Nc2cc(CN3CCOCC3)c3nc(C)c(Cc4ccc(Cl)cc4F)n3n2)n[nH]1 [gandotinib]
Summary of the method: as §1

tozasertib = compound: Cc1cc(Nc2cc(N3CCN(C)CC3)nc(Sc3ccc(NC(=O)C4CC4)cc3)n2)n[nH]1 [tozasertib]
Summary of the method: as §1

doramapimod = compound: Cc1ccc(-n2nc(C(C)(C)C)cc2NC(=O)Nc2ccc(OCCN3CCOCC3)c3ccccc23)cc1 [doramapimod]
Summary of the method: as §1

bafetinib = compound: Cc1ccc(NC(=O)c2ccc(CN3CC[C@H](N(C)C)C3)c(C(F)(F)F)c2)cc1Nc1nccc(-c2cncnc2)n1 [bafetinib]
Summary of the method: as §1

[6] = compound: Cc1cccc(CC(=O)N2CCc3c2ccc(-c2cn(C)c4ncnc(N)c24)c3F)n1
Summary of the method: as §1

Measured: log2 fold change

CHMP4A isoform 2 (UniProt Q9BY43)
UniProt Q9BY43, sequence (Q9BY43 whole entry, looked up): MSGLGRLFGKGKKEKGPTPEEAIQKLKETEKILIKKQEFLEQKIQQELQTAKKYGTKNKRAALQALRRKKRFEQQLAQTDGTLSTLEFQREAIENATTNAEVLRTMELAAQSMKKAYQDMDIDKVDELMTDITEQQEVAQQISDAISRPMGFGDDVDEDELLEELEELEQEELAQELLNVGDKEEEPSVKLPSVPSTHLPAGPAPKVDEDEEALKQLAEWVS
active: [5] -0.227
inactive: alvocidib -0.096 | Tubastatin A 0.048 | [1] -0.01 | defactinib 0.007 | [2] 0.039 | encorafenib 0.026 | [3] -0.001 | alisertib 0.028 | [4] 0.043 | gefitinib 0.041 | lapatinib 0.009 | pictilisib 0.022 | crizotinib -0.047 | duvelisib -0.001 | gandotinib 0.182 | tozasertib -0.01 | doramapimod 0.054 | bafetinib -0.036 | [6] 0.18

DCP1A (UniProt Q9NPI6)
inactive: alvocidib -0.002 | Tubastatin A 0 | [1] 0.003 | defactinib 0.033 | [2] 0 | encorafenib 0.006 | [3] -0.046 | alisertib -0.074 | [4] 0.026 | gefitinib 0.022 | lapatinib -0.015 | pictilisib -0.015 | crizotinib -0.042 | [5] -0.008 | duvelisib 0.023 | gandotinib 0.003 | tozasertib -0.03 | doramapimod -0.031 | bafetinib 0.043 | [6] 0.089

CSK (UniProt P41240)
UniProt P41240, sequence (P41240 whole entry, looked up): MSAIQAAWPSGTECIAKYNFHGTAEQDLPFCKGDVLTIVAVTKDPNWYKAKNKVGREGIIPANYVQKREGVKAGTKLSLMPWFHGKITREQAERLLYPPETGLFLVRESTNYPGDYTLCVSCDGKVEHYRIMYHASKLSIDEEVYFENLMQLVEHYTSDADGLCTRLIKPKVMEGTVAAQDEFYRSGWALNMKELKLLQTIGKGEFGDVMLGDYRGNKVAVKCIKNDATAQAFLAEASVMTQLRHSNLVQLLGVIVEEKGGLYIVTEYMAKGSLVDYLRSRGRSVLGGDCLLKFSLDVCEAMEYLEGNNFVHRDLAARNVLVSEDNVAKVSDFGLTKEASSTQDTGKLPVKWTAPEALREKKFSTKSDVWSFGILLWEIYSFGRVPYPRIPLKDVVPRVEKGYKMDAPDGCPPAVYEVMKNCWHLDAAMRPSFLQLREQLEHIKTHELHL
inactive: alvocidib 0.076 | Tubastatin A -0.088 | [1] 0.262 | defactinib 0.068 | [2] -0.027 | encorafenib -0.026 | [3] -0.063 | alisertib 0.072 | [4] -0.008 | gefitinib -0.01 | lapatinib -0.022 | pictilisib -0.017 | crizotinib 0.259 | [5] -0.075 | duvelisib -0.026 | gandotinib 0.377 | tozasertib 0.098 | doramapimod -0.005 | bafetinib 0.41 | [6] 0

DHFR (UniProt P00374)
UniProt P00374, sequence (P00374 whole entry, looked up): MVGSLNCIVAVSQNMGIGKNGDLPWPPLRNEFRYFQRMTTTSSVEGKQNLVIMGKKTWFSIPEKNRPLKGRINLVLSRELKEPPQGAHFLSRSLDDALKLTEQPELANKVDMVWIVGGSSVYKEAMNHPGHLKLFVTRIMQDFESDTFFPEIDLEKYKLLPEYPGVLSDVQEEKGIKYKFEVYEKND
inactive: alvocidib 0.03 | Tubastatin A -0.111 | [1] -0.001 | defactinib 0.039 | [2] -0.023 | encorafenib 0.01 | [3] 0.141 | alisertib 0.017 | [4] -0.192 | gefitinib 0.028 | lapatinib -0.012 | pictilisib -0.069 | crizotinib -0.054 | [5] 0.04 | duvelisib -0.015 | gandotinib -0.099 | tozasertib 0.022 | doramapimod 0.011 | bafetinib -0.047 | [6] -0.077

CUX1 isoform 3 (UniProt P39880)
UniProt P39880, sequence (P39880 whole entry, looked up): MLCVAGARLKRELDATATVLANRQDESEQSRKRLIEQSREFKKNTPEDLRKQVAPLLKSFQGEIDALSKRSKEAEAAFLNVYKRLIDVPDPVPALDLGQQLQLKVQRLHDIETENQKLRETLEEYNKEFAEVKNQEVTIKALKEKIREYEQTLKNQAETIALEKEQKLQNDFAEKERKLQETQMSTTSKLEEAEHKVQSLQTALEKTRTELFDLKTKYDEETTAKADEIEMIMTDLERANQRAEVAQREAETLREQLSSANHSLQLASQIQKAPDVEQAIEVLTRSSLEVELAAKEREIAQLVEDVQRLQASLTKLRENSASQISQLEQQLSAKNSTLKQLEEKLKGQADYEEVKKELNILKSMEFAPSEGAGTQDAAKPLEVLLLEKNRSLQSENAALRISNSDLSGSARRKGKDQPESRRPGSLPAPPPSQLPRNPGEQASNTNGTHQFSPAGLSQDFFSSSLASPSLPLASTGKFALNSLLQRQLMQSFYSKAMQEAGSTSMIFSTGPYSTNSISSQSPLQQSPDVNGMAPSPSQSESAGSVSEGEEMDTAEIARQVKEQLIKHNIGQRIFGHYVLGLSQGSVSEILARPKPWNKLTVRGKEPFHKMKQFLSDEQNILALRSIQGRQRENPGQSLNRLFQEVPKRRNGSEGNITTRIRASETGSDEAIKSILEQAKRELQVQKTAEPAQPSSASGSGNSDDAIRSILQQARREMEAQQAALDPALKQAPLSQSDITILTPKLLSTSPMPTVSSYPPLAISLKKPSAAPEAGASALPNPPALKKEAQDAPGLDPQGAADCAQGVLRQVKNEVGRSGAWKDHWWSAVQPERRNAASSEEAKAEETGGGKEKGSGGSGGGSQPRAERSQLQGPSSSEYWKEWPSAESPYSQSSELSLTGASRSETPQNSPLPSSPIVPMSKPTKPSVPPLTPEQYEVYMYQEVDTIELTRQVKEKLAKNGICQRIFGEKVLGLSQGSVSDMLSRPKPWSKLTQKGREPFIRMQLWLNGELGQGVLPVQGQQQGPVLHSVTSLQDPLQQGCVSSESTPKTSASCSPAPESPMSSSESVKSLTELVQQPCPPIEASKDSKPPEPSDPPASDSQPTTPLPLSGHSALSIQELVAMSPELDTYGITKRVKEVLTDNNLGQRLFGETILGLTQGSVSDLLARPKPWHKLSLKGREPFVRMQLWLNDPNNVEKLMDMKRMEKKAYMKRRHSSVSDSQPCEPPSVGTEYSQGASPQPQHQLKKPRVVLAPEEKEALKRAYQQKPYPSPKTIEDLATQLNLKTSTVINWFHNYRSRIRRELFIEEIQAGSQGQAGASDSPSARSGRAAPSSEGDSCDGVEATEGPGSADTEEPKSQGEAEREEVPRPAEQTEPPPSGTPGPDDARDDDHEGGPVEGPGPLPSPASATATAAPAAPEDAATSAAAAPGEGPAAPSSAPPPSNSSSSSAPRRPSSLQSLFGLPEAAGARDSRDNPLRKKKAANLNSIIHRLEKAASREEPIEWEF
inactive: alvocidib -0.03 | Tubastatin A 0.003 | [1] 0.055 | defactinib -0.006 | [2] 0.005 | encorafenib 0 | [3] 0 | alisertib 0.067 | [4] -0.042 | gefitinib 0.014 | lapatinib -0.01 | pictilisib -0.045 | crizotinib 0.004 | [5] 0.076 | duvelisib 0.007 | gandotinib -0.116 | tozasertib 0.032 | doramapimod -0.025 | bafetinib -0.012 | [6] 0.007

DGCR8 (UniProt Q8WYQ5)
inactive: alvocidib 0.009 | Tubastatin A -0.115 | [1] -0.009 | defactinib -0.046 | [2] 0.042 | encorafenib 0.018 | [3] 0.081 | alisertib 0.022 | [4] 0.027 | gefitinib -0.034 | lapatinib -0.023 | pictilisib -0.048 | crizotinib 0.039 | [5] -0.056 | duvelisib -0.014 | gandotinib -0.032 | tozasertib -0.012 | doramapimod 0.04 | bafetinib -0.009 | [6] 0.044

DICER1 (UniProt Q9UPY3)
inactive: alvocidib -0.032 | Tubastatin A -0.172 | [1] 0.112 | defactinib 0.046 | [2] -0.003 | encorafenib 0.037 | [3] 0.039 | alisertib 0.012 | [4] -0.022 | gefitinib -0.027 | lapatinib -0.02 | pictilisib -0.071 | crizotinib -0.075 | [5] -0.075 | duvelisib -0.05 | gandotinib 0.02 | tozasertib 0.035 | doramapimod 0.039 | bafetinib -0.11 | [6] 0.084

CNOT4 isoform 6 (UniProt O95628)
inactive: alvocidib 0.015 | Tubastatin A -0.011 | [1] -0.009 | defactinib 0.001 | [2] -0.069 | encorafenib 0.076 | [3] -0.051 | alisertib -0.003 | [4] -0.041 | gefitinib -0.007 | lapatinib 0.039 | pictilisib -0.06 | crizotinib 0.146 | [5] -0.093 | duvelisib -0.011 | gandotinib 0.075 | tozasertib -0.027 | bafetinib -0.054 | [6] 0.028
active: doramapimod -0.234

CXXC1 isoform 2 (UniProt Q9P0U4)
active: [2] 0.468
inactive: alvocidib -0.003 | Tubastatin A -0.138 | [1] -0.021 | defactinib -0.004 | encorafenib -0.032 | [3] 0.152 | alisertib 0.069 | [4] 0.068 | gefitinib 0.015 | lapatinib -0.024 | pictilisib 0.107 | crizotinib -0.089 | [5] 0.058 | duvelisib 0.154 | gandotinib -0.046 | tozasertib -0.028 | doramapimod 0.018 | bafetinib -0.047 | [6] 0.005

DEF6 (UniProt Q9H4E7)
inactive: alvocidib -0.036 | Tubastatin A -0.154 | [1] 0.027 | defactinib -0.07 | [2] 0.039 | encorafenib 0.019 | [3] -0.002 | alisertib 0.097 | [4] 0.013 | gefitinib -0.01 | lapatinib -0.021 | pictilisib 0.057 | crizotinib -0.095 | [5] -0.049 | duvelisib 0.013 | gandotinib 0.032 | tozasertib 0.009 | doramapimod 0 | bafetinib 0.151 | [6] 0.188

CLUH, A0A494C0R8
active: [5] 0.557
inactive: alvocidib 0.076 | Tubastatin A -0.08 | [1] -0.015 | defactinib -0.184 | [2] -0.049 | encorafenib -0.089 | [3] 0.054 | alisertib -0.05 | [4] 0.005 | gefitinib 0.138 | lapatinib -0.052 | crizotinib -0.019 | duvelisib 0.154 | gandotinib -0.108 | tozasertib -0.025 | doramapimod -0.026 | bafetinib -0.091 | [6] -0.14

DDX4 (UniProt Q9NQI0)
inactive: alvocidib -0.234 | Tubastatin A -0.173 | [1] -0.05 | defactinib -0.058 | [2] -0.116 | encorafenib -0.047 | [3] -0.02 | alisertib 0.032 | [4] -0.007 | gefitinib 0.021 | lapatinib -0.045 | pictilisib 0.035 | duvelisib 0.02 | gandotinib 0.132 | tozasertib 0.078 | bafetinib -0.167 | [6] 0.174
active: [5] -0.481

CNNM2 (UniProt Q9H8M5)
inactive: alvocidib -0.049 | Tubastatin A -0.105 | [1] 0.007 | defactinib 0.065 | [2] -0.01 | encorafenib -0.048 | [3] 0.033 | [4] -0.003 | lapatinib 0.006 | crizotinib 0.021 | [5] -0.039 | duvelisib 0.041 | gandotinib -0.064 | tozasertib -0.078 | doramapimod -0.026 | [6] 0.036

CLIP1 isoform 1 (UniProt P30622)
UniProt P30622, sequence (P30622 whole entry, looked up): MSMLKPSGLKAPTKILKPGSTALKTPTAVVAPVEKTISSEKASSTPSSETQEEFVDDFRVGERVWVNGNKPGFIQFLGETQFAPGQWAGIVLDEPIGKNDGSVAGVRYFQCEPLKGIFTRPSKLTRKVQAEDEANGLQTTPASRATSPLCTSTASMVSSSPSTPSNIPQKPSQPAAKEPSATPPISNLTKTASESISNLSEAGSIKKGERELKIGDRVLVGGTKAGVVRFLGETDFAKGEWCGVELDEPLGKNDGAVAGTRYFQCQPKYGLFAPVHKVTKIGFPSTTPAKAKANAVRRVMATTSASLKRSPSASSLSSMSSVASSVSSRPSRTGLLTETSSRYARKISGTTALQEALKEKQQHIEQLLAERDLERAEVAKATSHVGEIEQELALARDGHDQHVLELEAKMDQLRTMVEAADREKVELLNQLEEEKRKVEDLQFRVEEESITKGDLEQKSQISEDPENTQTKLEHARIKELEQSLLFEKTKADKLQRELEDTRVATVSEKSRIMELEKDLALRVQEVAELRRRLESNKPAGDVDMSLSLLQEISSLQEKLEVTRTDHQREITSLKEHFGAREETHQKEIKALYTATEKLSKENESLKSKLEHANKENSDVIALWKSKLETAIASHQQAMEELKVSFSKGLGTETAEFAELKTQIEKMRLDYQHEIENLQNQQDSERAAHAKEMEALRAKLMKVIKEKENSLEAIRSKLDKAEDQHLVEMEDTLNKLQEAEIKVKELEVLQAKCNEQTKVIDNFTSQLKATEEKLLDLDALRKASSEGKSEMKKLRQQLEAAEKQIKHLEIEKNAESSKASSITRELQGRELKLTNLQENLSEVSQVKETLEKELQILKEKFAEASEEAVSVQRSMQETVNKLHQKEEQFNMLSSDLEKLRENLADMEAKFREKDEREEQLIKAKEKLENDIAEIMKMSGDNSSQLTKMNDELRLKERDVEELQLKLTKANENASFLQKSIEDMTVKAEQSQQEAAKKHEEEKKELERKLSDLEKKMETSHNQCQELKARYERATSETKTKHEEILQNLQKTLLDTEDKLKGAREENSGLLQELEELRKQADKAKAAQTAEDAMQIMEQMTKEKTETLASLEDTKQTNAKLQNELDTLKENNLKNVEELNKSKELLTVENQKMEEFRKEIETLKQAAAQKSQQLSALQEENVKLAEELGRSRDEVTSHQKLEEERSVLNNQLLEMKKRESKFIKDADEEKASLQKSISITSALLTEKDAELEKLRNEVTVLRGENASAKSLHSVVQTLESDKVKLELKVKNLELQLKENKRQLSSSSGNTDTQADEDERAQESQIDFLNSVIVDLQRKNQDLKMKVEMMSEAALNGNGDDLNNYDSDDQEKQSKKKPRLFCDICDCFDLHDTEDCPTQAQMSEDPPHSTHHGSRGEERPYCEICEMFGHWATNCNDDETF
inactive: alvocidib -0.005 | Tubastatin A 0.038 | [1] 0.014 | defactinib -0.006 | [2] -0.008 | encorafenib 0.003 | [3] -0.03 | alisertib -0.016 | [4] 0.014 | gefitinib 0.001 | lapatinib 0.006 | crizotinib 0.023 | [5] -0.023 | duvelisib 0.004 | gandotinib 0.036 | tozasertib 0.001 | doramapimod 0.011 | bafetinib -0.003 | [6] -0.01

CLCN3 isoform 2 (UniProt P51790)
inactive: alvocidib -0.02 | Tubastatin A 0.02 | [1] 0.024 | defactinib -0.015 | [2] 0.033 | encorafenib 0.041 | [3] 0.022 | alisertib -0.007 | [4] -0.002 | gefitinib 0.005 | lapatinib 0.047 | crizotinib -0.047 | [5] -0.075 | duvelisib 0.034 | gandotinib -0.018 | tozasertib -0.011 | doramapimod 0.026 | bafetinib -0.005 | [6] 0.024

CLASP2 isoform 3 (UniProt O75122)
UniProt O75122, sequence (O75122 whole entry, looked up): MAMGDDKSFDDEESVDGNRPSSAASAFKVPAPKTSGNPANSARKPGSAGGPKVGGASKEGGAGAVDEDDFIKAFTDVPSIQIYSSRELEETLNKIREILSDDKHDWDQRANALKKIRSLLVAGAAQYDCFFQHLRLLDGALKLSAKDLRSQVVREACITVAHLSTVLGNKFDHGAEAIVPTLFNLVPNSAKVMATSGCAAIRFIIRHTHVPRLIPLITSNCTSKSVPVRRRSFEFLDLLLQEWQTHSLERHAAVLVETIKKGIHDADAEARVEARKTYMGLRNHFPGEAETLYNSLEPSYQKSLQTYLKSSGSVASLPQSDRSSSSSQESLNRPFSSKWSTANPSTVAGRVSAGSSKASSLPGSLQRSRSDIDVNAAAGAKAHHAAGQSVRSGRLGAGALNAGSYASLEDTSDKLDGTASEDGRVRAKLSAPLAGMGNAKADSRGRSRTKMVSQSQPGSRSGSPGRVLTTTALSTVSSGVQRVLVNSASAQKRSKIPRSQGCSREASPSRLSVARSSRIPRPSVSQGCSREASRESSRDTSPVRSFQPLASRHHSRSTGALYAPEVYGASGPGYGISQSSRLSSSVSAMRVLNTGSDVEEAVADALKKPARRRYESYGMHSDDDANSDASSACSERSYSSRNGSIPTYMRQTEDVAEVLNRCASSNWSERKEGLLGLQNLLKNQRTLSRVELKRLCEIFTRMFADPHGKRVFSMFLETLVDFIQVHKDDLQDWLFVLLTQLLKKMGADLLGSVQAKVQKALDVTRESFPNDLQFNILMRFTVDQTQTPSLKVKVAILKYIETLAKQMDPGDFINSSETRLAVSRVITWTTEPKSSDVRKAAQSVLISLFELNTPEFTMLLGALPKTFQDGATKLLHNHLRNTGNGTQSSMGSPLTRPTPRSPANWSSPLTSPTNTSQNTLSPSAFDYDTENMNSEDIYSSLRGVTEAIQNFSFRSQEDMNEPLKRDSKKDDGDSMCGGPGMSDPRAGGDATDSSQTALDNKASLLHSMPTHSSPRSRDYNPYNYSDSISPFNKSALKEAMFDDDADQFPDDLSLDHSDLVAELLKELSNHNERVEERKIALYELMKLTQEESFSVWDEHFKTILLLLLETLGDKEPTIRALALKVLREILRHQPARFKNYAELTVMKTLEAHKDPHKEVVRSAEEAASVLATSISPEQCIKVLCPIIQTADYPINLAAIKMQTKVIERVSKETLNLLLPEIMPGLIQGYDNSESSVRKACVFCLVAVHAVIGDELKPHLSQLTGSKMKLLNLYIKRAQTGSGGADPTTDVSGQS
active: [6] 0.247
inactive: alvocidib -0.151 | Tubastatin A -0.103 | [1] 0.007 | defactinib -0.051 | [2] -0.003 | encorafenib 0.035 | [3] -0.008 | alisertib 0.032 | [4] 0 | gefitinib -0.007 | lapatinib -0.008 | crizotinib -0.018 | [5] -0.172 | duvelisib -0.015 | gandotinib 0.077 | tozasertib 0.015 | doramapimod 0.041 | bafetinib -0.021
